# Calls of active or inactive are those of the source.
# Legend:
# [1] = tested on: Wnt5a (protein binding on small-molecule microarray); test: Wnt5a binders on small-molecule microarray, primary screen, biophysical, 635/667 nm fluorescence (AID 1142); settings: 635 nm fluorescence, higher = more signal;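 further: fluorescence read at 667 nm with signal to noise per printed feature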
# [2] = cell viability in Huh7 cells, primary screen, cytotoxicity control for HCV replication inhibitor project, CellTiter-Glo luminescence, basal, 48 h (AID 1143); settings: Huh7 HCV replicon, higher = more signal, called active from +8 up or from −8 down;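 further: Huh7 hepatoma cells carrying a hepatitis C replication reporter with no stimulus; test concentration not given here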
# [3] = CREB reporter modulators without forskolin, primary screen, cell-based, PC12, CRE-LacZ reporter, unstimulated (AID 1145); settings: no forskolin, luminescence, 4.5 h, higher = more signal, called active from +8 up or from −8 down
# [4] = CREB reporter modulators under forskolin, primary screen, cell-based, PC12, CRE-LacZ reporter, forskolin-stimulated (AID 1146); settings: luminescence, 4.5 h, higher = more signal, called active from +8 up or from −8 down;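 further: PC12 cells with 6xCRE LacZ reporter stimulated by forskolin 10 µM; beta-galactosidase reporter signal reflecting CREB driven transcription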
# [5] = biological target: Streptavidin (Streptomyces avidinii) (UniProt P22629); test: streptavidin binders on small-molecule microarray, primary screen, artefact control for SMM compound annotation, biophysical, 635/667 nm fluorescence (AID 1147); settings: streptavidin binding, higher = more signal;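 further: signal reflects streptavidin binding to arrayed compounds as a control protein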
# [6] = small-molecule binders of probe aInhba, primary screen, biochemical, small-molecule microarray, 635/667 nm fluorescence (AID 1148); settings: higher = more signal;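 further: score merges 667nm spot fluorescence with signal-to-noise for antibody binding to printed compounds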
# [7] = biological target: Torsin-1A (Homo sapiens) (UniProt O14656); test: torsin A binders from cell lysate, primary screen, small-molecule microarray, wild-type, 635/667 nm (AID 1149); settings: COS7 hTOR1A-WT lysate, 635 nm fluorescence, higher = more signal
# [8] = biological target: Torsin-1A (Homo sapiens) (UniProt O14656); test: small-molecule binders of mutant TOR1A in lysate, primary screen, cell lysate, small-molecule microarray, COS7 lysate, 635/667 nm fluorescence (AID 1150); settings: COS7 hTOR1A mutant lysate, 635 nm fluorescence, higher = more signal;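 further: score pools 667 nm emission and signal to noise measuring lysate protein binding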
# [9] = tested on: Sonic hedgehog protein (Shh); test: small-molecule binders of Shh protein, primary screen, biochemical, small-molecule microarray, 635/667 nm fluorescence (AID 1151); settings: small-molecule microarray binding, 635 nm fluorescence; higher = more signal;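 further: Shh protein binding to compounds spotted on small-molecule microarray slides; score combines spot fluorescence intensity with signal-to-noise across triplicate slides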
# [10] = E. coli DRC41 culture turbidity changes, primary screen, E. coli filamentation inducer project, strain DRC41, OD650, 48 h (AID 1152);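 further: E. coli MC1000 strain DRC41 lacking acrAB efflux pump and sulA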; settings: E. coli DRC41 (acrAB sulA), higher = more signal, called active from +8 up or from −8 down
# [11] = small-molecule binders of probe aLefty1, primary screen, biochemical, small-molecule microarray, 635/667 nm fluorescence (AID 1153); settings: higher = more signal;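 further: score merges spot fluorescence with signal-to-noise ratio from the scanned slide images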
# [12] = PSAC antagonists in infected red cells, primary screen, cell-based, P. falciparum Indochina, OD700, 1 h (AID 1154); settings: P. falciparum Indochina infected RBC osmotic lysis, higher = more signal, called active from +8 up or from −8 down
# [13] = PSAC antagonists in infected red cells, primary screen, cell-based, P. falciparum Indochina, OD700, 2 h (AID 1155);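 further: lysis reports solute entry through the parasite surface anion channel PSAC; channel blockers reduce lysis of infected cells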; settings: P. falciparum Indochina infected erythrocytes, osmotic lysis OD700; higher = more signal, called active from +8 up or from −8 down
# [14] = osmotic lysis modulators in infected erythrocytes, primary screen, PSAC antagonist project, cell-based, P. falciparum Indochina, OD700, 3 h (AID 1156); settings: higher = more signal, called active from +8 up or from −8 down
# [15] = PSAC antagonists in infected red cells, primary screen, cell-based, P. falciparum Indochina, OD700, 18 h (AID 1157); settings: P. falciparum Indochina infected erythrocytes, osmotic lysis OD700, 18 h; higher = more signal, called active from +8 up or from −8 down
# [16] = modulators of S6 phosphorylation in cells, primary screen, cell-based, A549, cytoblot, luminescence, serum-stimulated (AID 1158); settings: A549 phospho-S6 cytoblot, 5 h, higher = more signal;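 further: serum-stimulated A549 lung adenocarcinoma cells; signal is phosphorylated S6 detected by cytoblot immunostaining with HRP secondary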
# [17] = biological target: NADPH oxidase 2 (Homo sapiens) (UniProt P04839); test: NOX2-dependent H2O2 signal modulators, primary screen, NOX inhibitor project, cell-based, HEK293-NOX2, PMA-stimulated, Amplex Red fluorescence (AID 1159); settings: 45 min, higher = more signal, called active from +8 up or from −8 down; further: test concentration not given here
# [18] = biological target: NADPH oxidase 4 (Homo sapiens) (UniProt Q9NPH5); test: NOX4-dependent H2O2 signal modulators, primary screen, NOX inhibitor project, cell-based, HEK293-NOX4, tetracycline-induced, Amplex Red fluorescence (AID 1160); settings: 45 min, higher = more signal, called active from +8 up or from −8 down
# [19] = biological target: NADPH oxidase 5 (Homo sapiens) (UniProt Q96PH1); test: NOX5-dependent H2O2 signal modulators, primary screen, NOX inhibitor project, cell-based, HEK293-NOX5, Amplex Red fluorescence (AID 1161); settings: HEK293-NOX5, ionomycin, 45 min, higher = more signal
# NADPH oxidase 5 (Homo sapiens), sequence (Q96PH1 whole entry, looked up): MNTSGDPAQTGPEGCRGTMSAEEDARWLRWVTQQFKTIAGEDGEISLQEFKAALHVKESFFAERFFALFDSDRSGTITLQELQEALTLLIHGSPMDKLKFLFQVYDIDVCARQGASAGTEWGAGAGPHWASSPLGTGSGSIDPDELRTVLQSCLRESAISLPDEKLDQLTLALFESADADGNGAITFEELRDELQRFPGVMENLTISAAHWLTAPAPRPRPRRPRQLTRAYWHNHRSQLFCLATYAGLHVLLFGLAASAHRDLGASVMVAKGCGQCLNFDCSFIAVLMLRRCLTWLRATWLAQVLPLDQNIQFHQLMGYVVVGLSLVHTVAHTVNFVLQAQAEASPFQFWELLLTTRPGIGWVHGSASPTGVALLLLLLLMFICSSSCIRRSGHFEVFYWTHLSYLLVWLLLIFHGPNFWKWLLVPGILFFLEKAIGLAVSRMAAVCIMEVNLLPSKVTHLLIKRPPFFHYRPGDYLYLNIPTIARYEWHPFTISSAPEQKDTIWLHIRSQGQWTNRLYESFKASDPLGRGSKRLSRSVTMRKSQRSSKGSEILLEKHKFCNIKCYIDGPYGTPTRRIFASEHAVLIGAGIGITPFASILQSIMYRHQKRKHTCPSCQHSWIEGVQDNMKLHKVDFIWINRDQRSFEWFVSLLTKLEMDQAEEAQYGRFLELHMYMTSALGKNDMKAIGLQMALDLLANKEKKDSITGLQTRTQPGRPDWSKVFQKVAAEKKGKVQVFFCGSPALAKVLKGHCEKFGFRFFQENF
# Torsin-1A (Homo sapiens), sequence (O14656 whole entry, looked up): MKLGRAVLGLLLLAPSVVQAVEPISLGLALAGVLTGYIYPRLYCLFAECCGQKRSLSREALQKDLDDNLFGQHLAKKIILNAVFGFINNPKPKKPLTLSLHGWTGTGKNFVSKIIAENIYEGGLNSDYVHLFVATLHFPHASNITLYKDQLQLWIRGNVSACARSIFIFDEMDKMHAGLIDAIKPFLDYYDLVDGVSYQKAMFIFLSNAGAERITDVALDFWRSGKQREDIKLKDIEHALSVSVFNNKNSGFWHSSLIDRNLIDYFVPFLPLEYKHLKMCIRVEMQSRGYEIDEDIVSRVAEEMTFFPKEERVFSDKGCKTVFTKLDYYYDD
# NADPH oxidase 2 (Homo sapiens), sequence (P04839 whole entry, looked up): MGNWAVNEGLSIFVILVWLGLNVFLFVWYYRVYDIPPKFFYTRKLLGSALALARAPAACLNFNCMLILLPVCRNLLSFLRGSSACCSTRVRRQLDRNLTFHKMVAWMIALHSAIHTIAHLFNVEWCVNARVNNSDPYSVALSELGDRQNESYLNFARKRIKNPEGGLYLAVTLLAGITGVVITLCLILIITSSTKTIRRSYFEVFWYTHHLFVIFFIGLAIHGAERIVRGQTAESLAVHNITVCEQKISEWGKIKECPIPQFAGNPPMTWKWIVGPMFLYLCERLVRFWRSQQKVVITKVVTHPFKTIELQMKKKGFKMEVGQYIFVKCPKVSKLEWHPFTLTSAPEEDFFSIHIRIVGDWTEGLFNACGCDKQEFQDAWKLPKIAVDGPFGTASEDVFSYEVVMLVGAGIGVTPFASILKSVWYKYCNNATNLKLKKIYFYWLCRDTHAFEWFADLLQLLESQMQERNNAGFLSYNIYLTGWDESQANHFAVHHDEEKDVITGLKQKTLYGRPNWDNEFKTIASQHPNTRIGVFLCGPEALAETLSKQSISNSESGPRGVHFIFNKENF
# Streptavidin (Streptomyces avidinii), sequence (P22629 whole entry, looked up): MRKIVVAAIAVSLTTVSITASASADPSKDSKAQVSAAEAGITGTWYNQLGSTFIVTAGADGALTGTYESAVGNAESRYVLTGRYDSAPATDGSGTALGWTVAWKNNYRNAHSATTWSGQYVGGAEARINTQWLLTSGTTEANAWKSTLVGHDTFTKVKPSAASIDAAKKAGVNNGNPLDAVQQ
# NADPH oxidase 4 (Homo sapiens), sequence (Q9NPH5 whole entry, looked up): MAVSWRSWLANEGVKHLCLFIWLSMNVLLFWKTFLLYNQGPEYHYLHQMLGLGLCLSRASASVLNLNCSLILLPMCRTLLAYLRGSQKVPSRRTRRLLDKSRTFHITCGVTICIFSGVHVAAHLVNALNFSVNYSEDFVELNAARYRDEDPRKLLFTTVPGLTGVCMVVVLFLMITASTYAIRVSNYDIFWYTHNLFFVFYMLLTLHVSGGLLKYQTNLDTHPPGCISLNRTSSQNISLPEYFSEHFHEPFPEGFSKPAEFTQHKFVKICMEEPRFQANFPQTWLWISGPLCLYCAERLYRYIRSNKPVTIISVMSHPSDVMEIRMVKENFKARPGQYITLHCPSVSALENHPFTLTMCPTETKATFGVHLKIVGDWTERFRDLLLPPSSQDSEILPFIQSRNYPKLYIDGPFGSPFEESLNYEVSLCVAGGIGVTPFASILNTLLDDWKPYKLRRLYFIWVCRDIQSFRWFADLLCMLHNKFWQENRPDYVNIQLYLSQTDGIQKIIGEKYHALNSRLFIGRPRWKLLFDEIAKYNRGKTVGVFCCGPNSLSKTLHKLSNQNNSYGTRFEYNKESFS
Structure (SMILES),composite z-score [1],z-score [2],z-score [3],z-score [4],composite z-score [5],composite z-score [6],composite z-score [7],composite z-score [8],composite z-score [9],z-score [10],composite z-score [11],z-score [12],z-score [13],z-score [14],z-score [15],z-score [16],z-score [17],z-score [18],z-score [19]
C[C@]1(C(=O)NCc2ccccc2)c2ccccc2C(=O)N(Cc2cc(C(F)(F)F)cc(C(F)(F)F)c2)[C@H]1c1ccc(CO)cc1,0.944,-5.26 (inactive),-0.735 (inactive),-1.41 (inactive),0.157,0.447,0.462,0.334,1.51,2.32 (inactive),0.364,6.25 (inactive),1.11 (inactive),0.709 (inactive),0.448 (inactive),3.92,-1.35 (inactive),-1.03 (inactive),-1
CCCC[C@H]1OB(O)C[C@H]2C1=C(COC)C[C@H]1C(=O)N(Cc3ccccc3)C(=O)[C@H]12,0.192,-0.273 (inactive),0.307 (inactive),-1.76 (inactive),-0.098,0.124,-0.0377,0.37,0.329,2.78 (inactive),-0.0969,1.14 (inactive),-1.1 (inactive),0.223 (inactive),-2 (inactive),0.932,0.034 (inactive),0.811 (inactive),1.37
COCCOC(=O)N1C(=O)[C@@]2(c3cc(C#CCC(C(=O)OC)C(=O)OC)ccc31)[C@H](C(=O)N1CCN(c3ncccn3)CC1)[C@H]1C(=O)O[C@H](c3ccccc3)[C@H](c3ccccc3)N1[C@@H]2c1ccc(O)cc1,0.117,-3.81 (inactive),-0.671 (inactive),-0.784 (inactive),0.043,0.0386,0.143,0.731,1.38,3.34 (inactive),0.443,1.92 (inactive),-0.0642 (inactive),-0.504 (inactive),-1.39 (inactive),1.69,1.28 (inactive),0.7 (inactive),1.82
CCCC/C=C/[C@H]([C@@H](O)Cc1ccccc1)N(CC#Cc1ccccc1)Cc1ccccc1Br,-0.238,-0.677 (inactive),-0.0534 (inactive),-0.967 (inactive),-0.951,-0.302,-0.335,-0.242,-1.29,2.99 (inactive),-0.0061,2.63 (inactive),1.29 (inactive),-0.0195 (inactive),0.522 (inactive),0.108,-0.424 (inactive),0.426 (inactive),-0.622
C[C@H]1COC(=O)[C@H](Cc2ccccc2)NC(=O)[C@@H](C)COC(=O)[C@H](Cc2ccccc2)NC1=O,0.226,-2.12 (inactive),2.52 (inactive),-0.837 (inactive),1.65,-0.0523,1.18,0.654,1.13,-0.0556 (inactive),-0.239,0.162 (inactive),-0.643 (inactive),-0.295 (inactive),-1.93 (inactive),1.58,0.915 (inactive),0.838 (inactive),0.253
C[C@@H]1C=CCC(=O)OC[C@H]2O[C@@H](C=C[C@@H]2O)[C@H](C)C=CCC(=O)OC[C@H]2O[C@H]1C=C[C@@H]2O,0.375,-5.78 (inactive),0.247 (inactive),-0.724 (inactive),0.412,0.357,0.997,0.515,2.24,-1.91 (inactive),0.596,0.43 (inactive),0.278 (inactive),-1.65 (inactive),-0.725 (inactive),2.22,-1.01 (inactive),0.418 (inactive),0.0421
COc1cc([C@@H]2N[C@H](C(=O)O)Cc3c2[nH]c2ccccc32)cc(OC)c1OC,0.102,-1.81 (inactive),0.108 (inactive),-1.69 (inactive),0.0855,-0.0102,0.257,0.285,0.342,0.441 (inactive),-0.324,0.604 (inactive),0.321 (inactive),0.665 (inactive),0.198 (inactive),0.172,2.14 (inactive),-0.0815 (inactive),-1.1
CCN1C(C)=C(C(=O)OC)[C@@H](c2ccccc2)N2C(=O)[C@](O)(C(=O)OC)[C@@H](c3ccccc3)C(C(=O)c3ccccc3)=C12,0.271,-1.49 (inactive),1.55 (inactive),0.214 (inactive),0.0306,-0.0552,0.5,0.269,0.473,0.282 (inactive),-0.142,1.78 (inactive),0.489 (inactive),1.16 (inactive),0.978 (inactive),1.3,0.6 (inactive),0.828 (inactive),-0.284
C=CCC1=C[C@H]2[C@H]([C@@H]3C=C[C@]2(CC=C)C(=O)[C@]32CO2)[C@@]2(CO2)C1=O,0.123,-3.26 (inactive),2.21 (inactive),1.62 (inactive),0.843,-0.0021,0.919,-0.0031,2.11,2.45 (inactive),0.736,0.348 (inactive),-0.877 (inactive),1.16 (inactive),-1.87 (inactive),0.76,-0.0349 (inactive),0.0495 (inactive),-0.972

# — PubChem BioAssay
